CSC inhib: cancer stem cell inhibition. cancer stem cell-like cells viability, luminescence. inhibition, % at 7.5 µM. 300,000 tested, 1.1% active. AID 2717; in the data active = inhibition above about 75%; inconclusive = no clear call, values can overlap the other calls; tested in HMLE shEcad cells
SKKanGAS inh: SKKanGAS growth inhibition; S. pyogenes SKKanGAS, kanamycin growth, BacTiter-Glo, 6 h; inhibition, % at 7.5 µM; 300,000 tested, 1.3% active; AID 1662;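 active = mean replicate score, as percent of positive control median, at least 50; inconclusive = mean below 50 but one replicate at or above 50; inactive = mean and every replicate below 50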;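 also: strain carries kanamycin resistance gene driven by streptokinase promoter and grows in 40 µg/ml kanamycin; loss of luminescence reflects streptokinase promoter inhibition or plain growth inhibition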
Beta apoptosis: blocks beta cell apoptosis; 300,000 tested, 0.8% active; protection from apoptosis, % (concentration not given with the values); AID 435005; INS-1E cytokine-induced death, ATP luminescence, 48 h; percent of positive-control rescue, neutral wells zero;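 active = Every replicate reaches about 75%, or at least half do and their mean reaches it too, limit read from the data; inconclusive = At least half of replicates reach the limit but their mean does not; inactive = Under half of replicates reach the limit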;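 also: higher means more ATP so stronger rescue from cytokine killing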
MPTP inh: blocks calcium-induced mitochondrial swelling | isolated mouse mitochondria, Ca2+ swelling absorbance, 30 min | inhibition, % at 10 µM | 360,000 tested, 1.4% active | AID 602449;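 active = inhibition of 50% or more, scaled per plate between neutral and stimulator controls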
Mdm2 MdmX PPI: inhibitors of human Mdm2/MdmX interaction | O15151+Q00987 | SaOS-2 split-luciferase Mdm2/MdmX complementation, luminescence | inhibition, % at 8 µM | 330,000 tested, 3% active;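 active = inhibition of at least 50% at 8 µM in the primary screen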
Target sequence (O15151 whole entry, looked up): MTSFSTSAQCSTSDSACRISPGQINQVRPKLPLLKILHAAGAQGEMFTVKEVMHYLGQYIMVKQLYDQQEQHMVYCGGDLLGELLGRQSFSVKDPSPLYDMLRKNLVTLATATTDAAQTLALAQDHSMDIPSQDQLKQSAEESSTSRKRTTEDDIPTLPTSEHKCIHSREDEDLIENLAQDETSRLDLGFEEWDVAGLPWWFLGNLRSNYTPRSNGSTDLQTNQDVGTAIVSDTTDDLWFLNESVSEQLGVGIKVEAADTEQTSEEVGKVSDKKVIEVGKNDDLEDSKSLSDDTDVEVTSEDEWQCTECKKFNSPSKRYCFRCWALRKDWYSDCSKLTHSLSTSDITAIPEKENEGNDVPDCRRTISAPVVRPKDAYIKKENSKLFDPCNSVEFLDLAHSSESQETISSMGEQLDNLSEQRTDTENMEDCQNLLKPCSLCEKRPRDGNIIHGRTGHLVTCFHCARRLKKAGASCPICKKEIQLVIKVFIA
Target sequence (Q00987 whole entry, looked up): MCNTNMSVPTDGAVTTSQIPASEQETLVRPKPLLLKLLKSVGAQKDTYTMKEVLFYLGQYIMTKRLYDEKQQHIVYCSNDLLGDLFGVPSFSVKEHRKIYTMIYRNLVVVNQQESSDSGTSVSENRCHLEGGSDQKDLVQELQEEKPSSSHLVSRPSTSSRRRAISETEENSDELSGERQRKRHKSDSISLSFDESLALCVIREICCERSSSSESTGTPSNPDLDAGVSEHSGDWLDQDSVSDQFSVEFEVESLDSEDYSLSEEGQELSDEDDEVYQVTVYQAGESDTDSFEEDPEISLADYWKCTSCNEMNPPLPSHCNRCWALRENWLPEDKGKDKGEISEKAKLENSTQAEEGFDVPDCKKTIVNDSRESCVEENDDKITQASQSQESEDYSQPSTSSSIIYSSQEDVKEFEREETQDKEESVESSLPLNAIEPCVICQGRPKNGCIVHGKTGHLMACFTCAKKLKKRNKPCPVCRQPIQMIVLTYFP
GRIN3A LBD mod: modulators (binders) of human NR3A ligand-binding domain; Tm shift relative to glycine control, % at 25 µM; NR3A LBD differential scanning fluorimetry, Tm shift; 0% = protein alone, 100% = glycine-bound protein; 340,000 tested, 2.5% active; AID 1259313;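 active = melting temperature shift of at least 10% of the positive control shift, at one fixed dose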
MPTP counter: mitochondrial membrane potential, counter-screen | 5,000 tested, 78% active | AID 624504 | isolated mitochondria, Rhodamine 123 fluorescence | shares compounds with MPTP inh | inhibition, % at 10 µM; in the data active = inhibition above about 22%
MPTP swell DR: dose response confirmation of mitochondrial permeability transition pore inhibitors. 780 tested, 58% active. AID 651561. isolated mitochondria swelling, absorbance. shares compounds with MPTP inh. IC50, µM; in the data active = IC50 below about 20 µM
MPTP counter DR: counter-screen for mitochondrial permeability transition pore inhibitors, dose response; isolated mitochondria counterscreen, fluorescence read-out; shares compounds with MPTP inh; IC50, µM; 780 tested, 49% active; in the data active = IC50 below about 80 µM
Each line names hits and unclear results; the compound was inactive in the other large screens (follow-up assays come after a bar, where shown). Most compounds without a hit are left out; they make up all but 6.9% or so of the library.

N#C/C(=C(/O)CN1CCN(c2ccccc2F)CC1)c1nc(-c2ccc(Cl)cc2)cs1	MPTP inh 58 | MPTP counter 71
CC(C)(C)c1cc(C(=O)Nc2ccc(F)cc2)n(Cc2ccc(F)cc2)n1	SKKanGAS inh inconclusive, MPTP inh 80 | MPTP counter 87
CC1(C)CC(=O)C=C(c2ccc(F)nc2)C1	none (no result: SKKanGAS inh)
S=C(Nc1cccc(Br)c1)c1ccccc1	MPTP inh 53 | MPTP counter 71
CCN(Cc1ccccc1)C(=O)C(=O)c1cn(CC(=O)N2CCCC2)c2ccccc12	none
S=C(NCCCc1ccccc1)Nc1ccc(Cl)cc1	MPTP inh 97, GRIN3A LBD mod 22 | MPTP counter 91
Cc1ccc(NCC(=O)N/N=C/c2cccc(Oc3ccccc3)c2)cc1	none
CCN(CC)CCCNC(=O)c1[nH]c2ccccc2c1Sc1ccc(Cl)cc1	none
Cc1ccc(OCCOCCN2CCN(C)CC2)c(C(C)(C)C)c1	none
O=C(c1ccc(F)cc1F)N1CCCC(c2nc(-c3cccs3)no2)C1 (centres undefined)	none (no result: CSC inhib)
CC1(C(=O)NCc2ccccc2)CCC(=O)N1CCc1c[nH]c2ccccc12 (centres undefined)	none (no result: CSC inhib, SKKanGAS inh, Beta apoptosis, Mdm2 MdmX PPI, GRIN3A LBD mod)
Cc1ccc(-n2c(Cl)c(Cl)nc(Cl)c2=O)cc1	CSC inhib 91, Beta apoptosis 98, MPTP inh 67 (no result: SKKanGAS inh, Mdm2 MdmX PPI) | MPTP counter inactive
COc1cc(C)c(NC(=S)Nc2cccc(Cl)c2)cc1OC	MPTP inh 83 | MPTP counter 83
CCc1nc2c(OCc3ccccc3C)cccn2c1N(C)C(=O)c1ccc(C)cc1	none (no result: CSC inhib, SKKanGAS inh, Beta apoptosis, Mdm2 MdmX PPI, GRIN3A LBD mod)
S=C(Nc1ccc(Br)cc1)NC1CCCCC1	MPTP inh 97 (no result: CSC inhib, Beta apoptosis) | MPTP counter 99
NC(=N\N=Cc1ccco1)/C(N)=N/N=Cc1ccco1	none (no result: CSC inhib, SKKanGAS inh, Beta apoptosis, Mdm2 MdmX PPI)
Cc1ccsc1/C=N/NC(=O)c1nnn(-c2nonc2N)c1-c1ccccc1	none (no result: CSC inhib)
COc1ccc2c(c1)CCC/C2=N/OC(=O)c1ccccc1OC	none
COc1ccc(OC)c(NS(=O)(=O)c2c(C)nc3sccn3c2=O)c1	none
Cc1ccccc1OCC(=O)NCCCNC(=O)c1cccnc1	none (no result: Beta apoptosis)
CCCC[C@@H]1CNCCN1CCc1cccc2ccccc12	MPTP inh 65 | MPTP counter inactive | MPTP swell DR 12 | MPTP counter DR inactive
CCc1ccccc1OC[C@@H](O)CN[C@H]1CCCc2ccccc21	MPTP inh 104 (no result: SKKanGAS inh) | MPTP counter inactive | MPTP swell DR 5.5 | MPTP counter DR 15
CCOC(=O)C1=C(CS(=O)(=O)c2ccccc2)NC(=O)NC1c1ccccc1OC (centres undefined)	none
CC1=NN(c2ccc(F)cc2)C(=O)C1C(c1cccc(O)c1)c1c(C)[nH]n(-c2ccc(F)cc2)c1=O (centres undefined)	none
CSc1nc2ccc(NS(=O)(=O)c3ccc(Br)s3)cc2s1	MPTP inh 84 | MPTP counter 75
O=C1CN(C(=O)N[C@@H](Cc2ccccc2)C(=O)N[C@@H](Cc2ccccc2)C(=O)O)c2ccccc2N1	none (no result: Beta apoptosis)
O=C(CC1NCCc2ccccc21)Nc1ccc(Cl)cc1 (centres undefined)	MPTP inh 61 | MPTP counter inactive | MPTP swell DR 9.1 | MPTP counter DR inactive
CC(C)C(=O)N1CCC(CN=CC2=C(O)CC(C)(C)CC2=O)CC1	MPTP inh 69 | MPTP counter 113
NC(c1ccccc1)c1csc(NC(=O)Nc2ccc(OC(F)(F)F)cc2)n1 (centres undefined)	MPTP inh 70 (no result: CSC inhib, SKKanGAS inh, Beta apoptosis, Mdm2 MdmX PPI, GRIN3A LBD mod) | MPTP counter 78
Cc1nc(NC(C)c2ccccc2)c2oc3ccccc3c2n1 (centres undefined)	MPTP inh 64 | MPTP counter 96
Clc1ccc(CONc2ncnc3nonc23)c(Cl)c1	MPTP inh 56 (no result: SKKanGAS inh) | MPTP counter 96
CCOC(=O)c1sc(-c2ccccc2)cc1NC(=O)Nc1ccc([N+](=O)[O-])cc1	MPTP inh 87 | MPTP counter inactive | MPTP swell DR inactive | MPTP counter DR <2.5
COc1cc(OC)cc(C(=O)NCC2CCCN(Cc3ccc(SC)cc3)C2)c1 (centres undefined)	none (no result: Beta apoptosis)
CCCCCCCCSc1nnc(CSc2nc3nc(C)cc(C)n3n2)o1	Beta apoptosis inconclusive, MPTP inh 87 | MPTP counter inactive | MPTP swell DR inactive | MPTP counter DR 50
CC(C)c1ccc(CNc2c([N+](=O)[O-])c(=O)oc3ccccc23)cc1	MPTP inh 87 | MPTP counter 94
NS(=O)(=O)c1cccc(NS(=O)(=O)c2ccc(/C=C/C(=O)OCC(=O)c3ccccc3)cc2)c1	MPTP inh 60 | MPTP counter 27
COCOCCn1cc(CN2CCS(=O)(=O)N(Cc3ccc(-c4ccc(OC)c(OC)c4)cc3)C(CC(C)C)C2=O)nn1 (centres undefined)	none (no result: CSC inhib, SKKanGAS inh, Beta apoptosis, Mdm2 MdmX PPI, GRIN3A LBD mod)
CN(CC(=O)NCC(c1ccco1)N1CCCCC1)S(=O)(=O)c1ccc(Cl)cc1 (centres undefined)	none
CC(C)C(C)NC(=O)COc1ccc(Sc2ccc(OCC(=O)NC(C)C(C)C)cc2)cc1 (centres undefined)	MPTP inh 79 | MPTP counter 89
COc1ccc(/C=C/c2nc(-c3ccccc3O)n[nH]2)cc1	MPTP inh 56, GRIN3A LBD mod 40 | MPTP counter 46
Cc1ccc(C(=O)OCC(=O)c2c[nH]c3ccccc23)cc1S(=O)(=O)N1CCOCC1	none (no result: CSC inhib, SKKanGAS inh, Beta apoptosis)
CC(O)(c1ccncc1)c1nc(-c2cccc(C(F)(F)F)c2)cs1 (centres undefined)	MPTP inh 90 (no result: CSC inhib, SKKanGAS inh, Beta apoptosis, Mdm2 MdmX PPI, GRIN3A LBD mod) | MPTP counter 96
COCCCN=C1NN=C(c2cc(C)n(-c3ccccc3)c2C)CS1	none
NC(=O)CSc1nnc(-c2ccccc2F)n1C1CC1	none
Oc1ccc(C23CC4CC(CC(C4)C2)C3)cc1O	none (no result: Mdm2 MdmX PPI)
Cc1ccc2c(c1)-c1c(ssc1=S)C(C)(C)N2C(=O)CSc1nncn1C	none
S=C(NCCc1ccccc1)Nc1cnc2ccccc2c1	MPTP inh 77, GRIN3A LBD mod 14 | MPTP counter 78
C=CCN(CC=C)C(=O)c1ccc2nc(Cc3ccc(OC)c(OC)c3)oc2c1	MPTP inh 50 (no result: Beta apoptosis) | MPTP counter inactive | MPTP swell DR inactive | MPTP counter DR 43
O=c1oc2c(-c3cccc(F)c3)cc(O)cc2s1	MPTP inh 84 | MPTP counter 85
CCONc1ncnc2nonc12	none
CC1=C(C)/C(=N\OS(=O)(=O)c2ccc(C)cc2)C=CC1=O	CSC inhib 89, Beta apoptosis 106, MPTP inh 98 (no result: SKKanGAS inh, Mdm2 MdmX PPI) | MPTP counter 104
COc1cc(C)c(NC(=S)Nc2ccc(C)c(Cl)c2)cc1OC	MPTP inh 61 | MPTP counter 77
CCCCc1ccc(NC(=S)Nc2cccnc2)cc1	MPTP inh 80 (no result: Beta apoptosis) | MPTP counter 73
Cc1nc2ccccc2nc1SCC(=O)c1ccccc1	MPTP inh 75 | MPTP counter 71
COc1cccc(CNC(=O)c2ccccc2NC(=O)C2=C(C)OCCS2)c1	none
S=C(Nc1ccccc1)Nc1ccc(Br)cc1	MPTP inh 95 | MPTP counter 88
